Screening data from PubChem.
This is a sample that favours compounds with a hit; in the whole collection about 2.9% have one here.
Integrin act MD: integrin-mediated muscular dystrophy alleviation activation | alpha7betagal myoblasts, beta-gal FDG fluorescence, 48 h | actives 0.064% (n = 350,000) | Potency, µM (top dose mostly 38.3 µM), hits mostly activators; active = well fitted activation curve with a large enough effect; inconclusive = small, poorly fitted or top-dose-only effect; inactive = no such curve, though single readings can be large or run the other way; also: nearly all actives have a fitted effect of over 60% in size
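Alpha7betagal+/- myoblasts (passage 13) were plated 16-24 hr, then exposed to compounds (1:260 dilution of DMSO stock) for 48 hours at 37C. After MPER lysis, β-galactosidase reporter activity was read as FDG fluorescence (ex 480/em 540) after 30 minutes.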
DRD3 antagonist: blocks the human D3 dopamine receptor; P35462; max response, negative = inhibition, %; AID 652054; actives 2.5% (n = 360,000); D3R cells, DiscoveRx beta-arrestin luminescence, antagonist mode; active compounds read low; in the data active = max response below about -50%; inconclusive = no clear call, values can overlap the other calls
Target sequence (P35462 whole entry, looked up): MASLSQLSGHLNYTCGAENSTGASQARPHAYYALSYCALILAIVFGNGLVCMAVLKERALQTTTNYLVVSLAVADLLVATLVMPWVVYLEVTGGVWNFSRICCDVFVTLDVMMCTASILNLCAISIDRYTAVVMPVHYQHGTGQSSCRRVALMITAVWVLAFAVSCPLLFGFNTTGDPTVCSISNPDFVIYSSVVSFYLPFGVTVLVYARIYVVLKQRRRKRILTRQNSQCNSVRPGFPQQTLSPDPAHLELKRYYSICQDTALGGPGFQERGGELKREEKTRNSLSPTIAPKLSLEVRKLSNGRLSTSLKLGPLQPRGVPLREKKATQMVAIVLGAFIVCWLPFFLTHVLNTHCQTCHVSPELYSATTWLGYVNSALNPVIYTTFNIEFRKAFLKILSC
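Cells plated overnight at 1500 cells/well, then exposed to library compounds with dopamine controls for 90 minutes at 37 degrees C. DiscoveRx reagent added for 30–60 minutes at room temperature; luminescence read, quantitative HTS format.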
DRD3 agonist: activates the human D3 dopamine receptor; P35462; AID 652048; max activation, %; actives 0.58% (n = 410,000); D3R DiscoveRx beta-arrestin cells, luminescence, 90 min; in the data active = max activation above about 30%
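Cells at 1500/well, incubated overnight, then treated with pinned compounds (dopamine as control) for 90 min at 37 degrees C. DiscoveRx reagent added for 30 - 60 minutes at room temperature; luminescence read.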
Numbers stand for hits; - = inactive; ? = inconclusive; . = not tested or not shown.

SMILES	Integrin act MD	DRD3 antagonist	DRD3 agonist
Cc1ccc(O)c(C(=O)c2cc(C(=O)NCCC(C)C)c(=O)n(CCC(C)C)c2)c1	-	-	-
COc1ccccc1N1CCN(Cc2cccc(Br)c2)CC1	-	-100.2	-
O=[N+]([O-])c1c(Cl)c(Cl)cc(Cl)c1Cl	.	.	-
O=P(Oc1ccccc1)(Oc1ccccc1)N1CCN(c2ccc(F)cc2)CC1	-	-	-
Cn1cc(C(=O)OCC(=O)Nc2ccccc2Cl)c2ccccc21	-	-	-
OC(CNC1CCCCC1)C(F)(F)F (stereo not drawn)	-	-	-
CCN1CCN(Cc2cc(Br)cc(Br)c2O)CC1	-	?	-
Oc1cc2c(cc1CN1CCN(c3ccccc3F)CC1)OCO2	-	-95.8	-
COc1cc(C)c(CN2CCN(c3ccccc3)CC2)cc1C	?	-64.7	-
CCCCN1CCC(O)(c2ccccc2)C(C(=O)c2ccccc2)C1 (stereo not drawn)	-	-65.4	-
CN1CCN(Cc2ccc(Br)s2)CC1	-	-77.4	-
c1cc2c(cc1CN1CCNCC1)OCO2	?	-	-
c1csc(CN2CCNCC2)c1	-	-	-
O=C(C1CCN(S(=O)(=O)c2ccccc2)CC1)N1CCC2(CC1)OCCO2	-	-	-
Cc1ccccc1CN1CCN(c2ccc(Cl)cc2)CC1	-	?	-
CN1CCC(O)(c2ccc(F)cc2)C(C(=O)c2ccc(F)cc2)C1 (stereo not drawn)	.	.	-
CCN(CC)P(=O)(Oc1ccccc1)Oc1ccccc1	-	-	-
Fc1ccc(N2CCN(Cc3cc4c(cc3Br)OCO4)CC2)cc1	-	-	-
c1ccc2c(NC3=NCCS3)cccc2c1	-	-	-
N=C1c2ccccc2CN1NC(=O)c1ccc(Br)o1	-	-	-
O=C(CCCCCCCCCCC(=O)NCc1cccnc1)NCc1cccnc1	-	-	-
Cc1cccc([N+](=O)[O-])c1	.	-	-
O=[N+]([O-])c1cccc(CN2CC=C(c3ccc(F)cc3)CC2)c1	-	-98.8	-
Cn1cnc(CCN)c1	.	-77.1	-
Cc1cccc(N2CCN(Cc3ccc4c(c3)OCO4)CC2)c1C	-	-105.2	-
SMILES	Integrin act MD	DRD3 antagonist	DRD3 agonist
O=C1Nc2ccc(Br)cc2C(c2ccc(Cl)cc2)=NC1O (stereo not drawn)	?	-	-
COc1ccc(Br)cc1CN1CCN(CCO)CC1	-	-86.7	-
O=C(CCCc1ccc(N(CCCl)CCCl)cc1)NCc1ccccc1	-	-	-
C/C(=C\c1csc(C)n1)[C@@H]1C[C@@H]2O[C@]2(C)CCC[C@H](C)[C@H](O)[C@@H](C)C(=O)C(C)(C)[C@@H](O)CC(=O)O1	.	.	-
CCN1CCN(Cc2cc(Br)ccc2O)CC1	-	-73.4	-
Oc1ccc(Br)cc1CN1CCN(c2ccccc2)CC1	-	-94.6	-
CC(C)N1CCN(Cc2cccc([N+](=O)[O-])c2)CC1	-	?	-
COc1ccc(-n2c(-c3ccccc3F)nc3ccccc3c2=O)cc1	-	-	-
COc1ccccc1N1CCN(Cc2cc(C)c(C)cc2O)CC1	-	-84.5	-
FC(F)(F)c1ccc(NC2=NCCCS2)cc1	-	-	-
Cc1nc2cc(OC(=O)N(C)Cc3cccc(-c4ccncc4)c3)ccc2s1	.	-	32.9
O=C1/C(=C\c2cccnc2)N2CCC1CC2	-	-	-
CCOC(=O)c1c(C)n(CC(O)CN2CCOCC2)c2cc(Br)c(OC)cc12 (stereo not drawn)	-	-	-
C[C@H]1CNC(=O)c2c(C(=O)Nc3ccc(CNC(=O)OC(C)(C)C)cc3)ncn21	8.91µM	-	34.0
O=c1[nH]c(=O)n(-c2cccc(Cl)c2)c(O)c1C=NCCN1CCCCC1	-	-	-
CCCN1CCO[C@@H]2c3cc(O)ccc3OC[C@H]21	.	-	146.2
COc1cccc(CN2CCNCC2)c1	-	?	-
Cc1cc(OC(C)C(=O)NCC2CCC(C(=O)O)CC2)c2c3c(c(=O)oc2c1)CCC3 (stereo not drawn)	-	-	-
CN(Cc1cccc(-c2ccncc2)c1)C(=O)Oc1ccccc1Cl	.	-	-
COC1CC2C=C(C)C=CC=CC(=O)NC(c3ccccc3)CC=CCCC(O)CC(=O)C2=C1O (stereo not drawn)	.	-85.2	-
O=C1CC(N2CC=C(c3ccccc3)CC2)C(=O)N1c1ccc(F)cc1 (stereo not drawn)	-	-	-
C[C@H](NC(=O)N1C[C@H]2C[C@@H](C1)c1cccc(=O)n1C2)C(=O)Nc1ccc(F)c(F)c1	-	-	-
C[C@]12CC[C@H]3[C@@H](CCC4=CC(=O)CC[C@@H]43)[C@@H]1CC[C@@H]2OC(=O)CCc1ccccc1	.	.	-
C[C@]12CC[C@@H](O)CC1=CCC1C2CC[C@@]2(C)C1C[C@@H](F)[C@H]2O (stereo partly drawn)	-	-	-
O=c1cc(CN2CCNCC2)nc2sccn12	-	-	-
SMILES	Integrin act MD	DRD3 antagonist	DRD3 agonist
COC(=O)C1=C(c2ccc(C(C)=O)cc2)C[C@@H]2CC[C@H]1N2C(=O)NCc1ccc(F)cc1	-	-	-
CC1=C(C)CC2(CC1)C(=O)NC(=O)NC2=O	-	-	-
COc1ccccc1N1CCNCC1	.	-	-
O=c1[nH]c(=O)n(Cc2ccccc2)c(O)c1C=NCCN1CCOCC1	-	-	-
C[C@]12CC[C@H](O)CC1=CC(=O)C1C2CC[C@]2(C)C(=O)CCC12 (stereo partly drawn)	-	-	-
CCCC(=O)OC(C(Cl)(Cl)Cl)P(=O)(OC)OC (stereo not drawn)	.	.	-
C[C@]12CCC3C(CC[C@H]4C[C@@H](O)CC[C@]34C)C1[C@H]1CN=N[C@H]1[C@@H]2O (stereo partly drawn)	-	-	-
CCc1ccc(CN2CCN(Cc3cc(Br)ccc3O)CC2)cc1	-	-80.4	-
CC1CN2C(=O)C1(c1ccccc1)C(=O)NC2=S (stereo not drawn)	-	-	-
COc1ccccc1N1CCN(Cc2ccc(Br)s2)CC1	-	-68.5	-
COc1ccccc1N1CCN(Cc2ccccc2)CC1	-	-112.8	-
NCCCN1CCN(c2ccccc2)CC1	-	-	-
N#CC1c2ccccc2C=CN1C(=O)c1ccc(N(CCCl)CCCl)cc1 (stereo not drawn)	-	-81.3	-
Cc1ccccc1CCNCc1cc2cccc(C)c2[nH]c1=O	-	-	-
COc1ccccc1N1CCN(Cc2ccc3c(c2)OCO3)CC1	-	-86.8	-
CCCN1CCc2cccc3c2[C@H]1Cc1ccc(O)c(O)c1-3	.	?	-
CNc1cc(Cl)c2nonc2c1[N+](=O)[O-]	-	-108.6	-
O=[N+]([O-])c1cccc(CN2CCN(Cc3ccc(Cl)cc3)CC2)c1	-	-79.1	-
Cc1cccc(N=Nc2ccc(N(C)C)cc2)c1	-	-	-
O=[N+]([O-])c1ccccc1CN1CC=C(c2ccc(F)cc2)CC1	-	-68.2	-
COc1cc(Br)cc(CN2CCN(C)CC2)c1O	-	?	-
CCc1ccc(OCC(=O)N2CCN(Cc3ccc4c(c3)OCO4)CC2)cc1	-	?	-
COC(=O)C1=C(c2ccccc2)C[C@@H]2CC[C@H]1N2C	-	-	-
CCc1ccc(CN2CCN(C(=O)Cc3ccccc3)CC2)cc1	-	-	-
COc1ccccc1N1CCN(Cc2c(F)cccc2Cl)CC1	-	-	-
COc1cc(CN2CCN(c3cc(C)ccc3C)CC2)ccc1O	-	?	-
